Compounds with a hit are over-represented: about 4.7% of the library has one in this group of screens.
S2 tox: reduces viability in counter-screen for ATXN expression inhibitors; S2 cells (HEK-293 line with an ATXN2-luciferase reporter) viability, CellTiter-Fluor protease fluorescence, 24 h; Potency, µM (titrated, usually from 56.7 µM), actives largely listed as cytotoxic; hit rate 0.49% among 400,000; further: potency means the concentration at half of the fitted maximal effect; nearly all actives have a fitted effect of over 40% in size
TGFb inhibitor: TGF-b pathway inhibition | HepG2 CAGA-GFP TGF-b/SMAD3 reporter, GFP fluorescence, 18 h; TGF-beta stimulated, 500 pg/mL final | Potency, µM (doses to about 46.1 µM), for the others: at the highest dose activity, negative = inhibition, usual class: inhibitors | hit rate 1.2% among 410,000; further: potency means the concentration at half of the fitted maximal effect; on the % scale 0 is the no-effect control and ±100 the full control effect; nearly all actives have a fitted effect of over 65% in size
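Per well, imaged GFP fluorescence of HEPG2 CAGA-GFP cells gives the signal; cells get compound, then TGF-beta (500 pg/mL final), 18 h at 37 degrees C; %Activity versus -TGF-beta and +DMSO controls.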
DRD3 agonist: activates the human D3 dopamine receptor. hit rate 0.58% among 410,000. D3R DiscoveRx beta-arrestin cells, luminescence, 90 min. AID 652048. P35462. max activation, %; in the data active means max activation above about 30%; further: 0% is about no effect
Target sequence (P35462 whole entry, looked up): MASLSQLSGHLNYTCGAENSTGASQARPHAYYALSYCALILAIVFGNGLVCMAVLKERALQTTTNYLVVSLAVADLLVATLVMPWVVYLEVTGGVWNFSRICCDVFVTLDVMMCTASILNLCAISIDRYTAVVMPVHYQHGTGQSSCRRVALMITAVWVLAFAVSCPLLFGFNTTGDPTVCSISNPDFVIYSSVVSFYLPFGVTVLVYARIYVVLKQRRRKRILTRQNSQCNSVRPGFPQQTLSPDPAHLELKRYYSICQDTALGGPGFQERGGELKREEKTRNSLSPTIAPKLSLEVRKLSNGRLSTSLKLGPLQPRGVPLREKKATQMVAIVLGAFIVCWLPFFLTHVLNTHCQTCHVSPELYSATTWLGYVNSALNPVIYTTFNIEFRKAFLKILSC
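Cells at 1500/well, incubated overnight, then treated with pinned compounds (dopamine as control) for 90 min at 37 degrees C. DiscoveRx reagent added for 30 - 60 minutes at room temperature; luminescence read.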
ATXN2 expr inh: inhibitors of ATXN2 expression; HEK-293 ATXN2-luciferase reporter, luminescence, 24 h; Potency, µM (titrated, usually from 57 µM), for inactives: at the top dose activity change, negative = inhibition, most hits filed as inhibitors; hit rate 0.72% among 360,000; AID 1745845; further: potency means the concentration at half of the fitted maximal effect; on the % scale 0 is the no-effect control and ±100 the full control effect; nearly all actives have a fitted effect of over 55% in size
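ATXN2-luciferase reporter cells (luciferase flanked by upstream and downstream ATXN2 gene portions) were treated 24 h at 37 °C with compounds at up to 57 uM. SteadyGlo luminescence gave expression; GF-AFC fluorescence gave viability.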
D3 antag: antagonists of human D3 dopamine receptor | P35462 | D3R cells, DiscoveRx beta-arrestin luminescence, antagonist mode; hits give low values | max response, negative = inhibition, % | hit rate 2.5% among 360,000; in the data active means max response below about -50%; inconclusive means no clear call, values can overlap the other calls; further: on the % scale 0 is the no-effect control and ±100 the full control effect
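Cells expressing the human receptor were seeded at 1500 cells/well, incubated overnight at 37 degrees C in 5% CO2, then exposed to library compounds with dopamine controls for 90 minutes at 37 degrees C before luminescent detection.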
HepG2 viability: kills HepG2 cells in TGF-b inhibitor counter-screen; HepG2 CAGA-GFP viability, ATP luminescence, 18 h; Potency, µM (top dose mostly 46.1 µM), without a hit: top-dose activity change, negative = cytotoxicity, hits mostly cytotoxic; hit rate 0.76% among 410,000; AID 588856; further: potency means the concentration at half of the fitted maximal effect
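CellTiter-Glo luminescence gave cytotoxicity after 18 hours at 37 degrees C. The cells were HepG2 CAGA-GFP in 1% FBS DMEM, stimulated with 500 pg/mL TGF-beta after compound addition. %Activity was normalised to no-cell wells (complete cell-killing) and DMSO (no toxicity), and curves were fitted and classified.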
An asterisk follows results filed as active; i = inactive; u = inconclusive; x = not tested or not shown. Unless noted, the call rests on the fitted dose curve; in most records, active means well fitted curve in the direction sought with a large enough effect; inconclusive means small, poorly fitted or top-dose-only effect, or another doubt; inactive means no such curve, though single readings can be large; an effect the other way counts as inactive or inconclusive.

SMILES | S2 tox | TGFb inhibitor | DRD3 agonist | ATXN2 expr inh | D3 antag | HepG2 viability
Cc1ccc(S(=O)(=O)N2C[C@H]3n4c(=O)ccc(=O)n4C[C@H](OC(=O)NCc4ccccc4F)[C@@]3(O)C2)cc1 | x | u | 4 | u | 12 | -18%
COc1ccccc1NC(=O)C(=O)N/N=C(\C)CC(=O)Nc1ccccn1 | u | u | 4 | x | 13 | -5%
CCOc1ccc(CCN2CN(CC)CNC2=S)cc1OCC | i | -20% | -4 | -23% | -19 | 8.9µM*
COc1ccccc1NC(=O)CN(C)S(=O)(=O)c1ccc2c(c1)c(=O)n(C)c(=O)n2C | i | -14% | 1 | 8% | x | 0%
COc1cc(NC(=O)Cn2ncc(Cl)c(Cl)c2=O)c(C)cc1[N+](=O)[O-] | 17µM* | u | 6 | 27µM* | u | -26%
Cc1cc(C)n(CCOc2nonc2N)n1 | i | 9% | 11 | 4% | 7 | -4%
COC(=O)c1ccccc1NC(=O)CCS(=O)(=O)c1ccc(Br)s1 | i | -1% | 1 | -7% | -52* | -1%
Cc1ccc(-c2csc3ncnc(Oc4ccc5c(C)cc(=O)oc5c4)c23)cc1 | i | u | 6 | -8% | -4 | -7%
Nc1nc(=S)[nH]c(N)c1N | x | 0% | x | x | x | 18%
O=S1(=O)CCO[C@H]2CCCC[C@@H]2N1Cc1cccc(F)c1 | x | 14% | x | x | x | -2%
Cc1ccc(C)c(S(=O)(=O)NCCc2csc(-c3ccc(Cl)cc3)n2)c1 | u | 11µM* | -9 | u | x | -94%
COc1cccc(OC)c1OCC(C)CNCC1CCCO1 (stereo unspecified) | i | 5% | -18 | -8% | -67* | -48%
C/C(=N\NC1=NCCN1)c1ccc(N)c([N+](=O)[O-])c1 | i | 1% | -24 | 10% | u | -1%
CCOC(=O)/C=C1\CN(Cc2cc(OC)c(OC)c(OC)c2)S(=O)(=O)c2ccc(C(F)(F)F)cc21 | u | 8.9µM* | 11 | u | 0 | -15%
Nc1[nH]c(C(=O)c2ccccc2)c(-c2ccc(Cl)cc2)c1C(=O)NCc1ccccc1 | i | x | 57* | 12% | 0 | x
Oc1[nH]c2ccccc2c1N=NC(=S)NCCc1ccccc1 | i | 11µM* | -20 | -4% | -24 | -50%
CCOC(=O)c1cc2c(ccn2C)n1CC(=O)N1CCCC(C)C1 (stereo unspecified) | u | -5% | 0 | -6% | -9 | -15%
C=CC1=C2C=C(C3CC3)N(CCCN(CC)CC)C=C2C(=O)C(C)(OC(=O)c2ccco2)C1=O (stereo unspecified) | i | -1% | 46* | -5% | -13 | 1%
CCOC(=O)c1ccccc1NC(=O)c1cc2ccc3cccnc3c2[nH]1 | x | -2% | -6 | x | x | -5%
COc1cccc(CNc2sc3c(c2C(=O)Nc2ccc(OC)cc2OC)CCC3)c1 | u | u | 6 | -18% | x | -31%
Nc1c(C(=O)NCc2ccccc2)c2nc3ccccc3nc2n1CCCN1CCOCC1 | x | u | 0 | x | 20 | 18µM*
NC(=O)C1(N2CCCCC2)CCN(Cc2ccc(Br)cc2)CC1 | i | u | -21 | x | -115* | -47%
Cc1cccc(NC(=O)Cn2c(O)c(N=NC(=O)c3ccccc3O)c3ccccc32)c1 | u | 0% | -9 | u | -71* | -1%
COc1ccc2nc3oc(C(=O)Nc4cccc(C(F)(F)F)c4)cc3cc2c1 | x | -10% | 4 | x | x | -18%
COc1cccc(Nc2sc(C(=O)c3ccc(F)cc3)c(N)c2C(=O)NCc2ccc(C)cc2)c1 | x | 14µM* | 9 | x | x | -46%
O=C(CSc1nc2ccccc2nc1Cc1ccc(Cl)cc1)N1CCN(c2ccccc2F)CC1 | x | -16% | 37* | x | x | 4%
Cn1nnc(NC(=S)NC(=O)c2cc(Cl)ccc2Cl)n1 | i | u | -21 | 0% | -70* | -36%
